# Compound activity from PubChem BioAssay.
# FLuc counter = qHTS profiling assay for firefly luciferase inhibitor/activator using purifed enzyme and Km concentrations of substrates (counterscreen for miR-21 project) | 360,000 compounds, 6.9% hits | Luciferin 4-monooxygenase (Photinus pyralis), P08659 | AID 588342, 2011 | Potency, µM (titrated, usually from 57.5 µM), without a hit: top-dose activity change, negative = inhibition, actives largely listed as inhibitors | purified FLuc, Km substrates, luminescence inhibition;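 note: plate controls were vehicle for no effect and reference inhibitor for full effect; nearly all actives have a fitted effect of over 55% in size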
# Target sequence (P08659 whole entry, looked up): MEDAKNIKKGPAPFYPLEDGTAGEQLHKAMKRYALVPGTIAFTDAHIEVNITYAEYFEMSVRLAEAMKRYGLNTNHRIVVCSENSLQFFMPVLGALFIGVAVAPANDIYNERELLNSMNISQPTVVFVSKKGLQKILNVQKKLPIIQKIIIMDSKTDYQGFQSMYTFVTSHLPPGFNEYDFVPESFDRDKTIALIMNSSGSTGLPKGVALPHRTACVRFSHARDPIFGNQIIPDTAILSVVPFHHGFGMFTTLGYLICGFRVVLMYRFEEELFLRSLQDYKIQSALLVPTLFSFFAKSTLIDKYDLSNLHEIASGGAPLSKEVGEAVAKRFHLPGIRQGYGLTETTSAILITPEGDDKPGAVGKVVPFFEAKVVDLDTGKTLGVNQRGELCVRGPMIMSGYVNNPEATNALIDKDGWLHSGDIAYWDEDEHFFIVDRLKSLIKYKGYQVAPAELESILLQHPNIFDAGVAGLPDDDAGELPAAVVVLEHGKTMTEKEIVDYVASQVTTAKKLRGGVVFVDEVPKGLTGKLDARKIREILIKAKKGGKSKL
#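 Purified P. pyralis luciferase, 10 nM final, with Km-level 10 uM D-luciferin and 10 uM ATP in 50 mM Tris acetate pH 7.5, 10 mM Mg acetate, 0.01% Tween-20, 0.05% BSA; 6-point qHTS titration about 60 µM downward; luminescence read.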
# NPC1 prom act = qHTS Assay for NPC1 Promoter Activators | Huh7 NPC1 promoter luciferase reporter, 24 h | Potency, µM (top dose mostly 9.22 µM), for inactives: top-dose activation, usual class: activators | 320,000 compounds, 2.4% hits | AID 485313, 2010; note: % of control where 0% means no effect; nearly all actives have a fitted effect of over 60% in size
#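 Stably transfected Huh7 (NPC1 promoter→luciferase), 1500 cells/well in Opti-MEM + 10% FBS, 2 h settle, then compound 24 h at 37 °C. Luminescence after 10 min with Amplite reagent.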
# SMN2 splice up = qHTS Assay for Enhancers of SMN2 Splice Variant Expression. HEK293 SMN2-luciferase splicing reporter, luminescence, 30-36 h. Potency, µM (series often up to 46.1 µM), for inactives: at the top dose activity change, positive = activation, usual class: activators. 210,000 compounds, 2.8% hits. AID 1458, 2008; note: % of control where 0% means no effect; nearly all actives have a fitted effect of over 55% in size
#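 HEK293 cells carry an SMN2 minigene-luciferase reporter in which exon 7 inclusion puts luciferase in frame. Cells were seeded at 2000 cells/well, attached for 10-12 hours, then exposed to compounds for 30-36 hours at 37C before ONE-Glo luminescence.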
# ELG1 genotoxic = qHTS screen for small molecules that induce genotoxicity in human embryonic kidney (HEK293T) cells expressing luciferase-tagged ELG1; Potency, µM (series often up to 46 µM), without a hit: top-dose activity change, positive = activation, usual class: activators; 330,000 compounds, 1.3% hits; HEK293T ELG1-luciferase reporter, luminescence, 16 h; note: % of control where 0% means no effect; nearly all actives have a fitted effect of over 60% in size
#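 Genotoxic stress is detected as increased luminescence from luciferase-tagged ELG1 in HEK293T cells, measured with ONE-Glo after a 16 hr treatment at 37 °C.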
# Rab9 prom act = qHTS Assay for Rab9 Promoter Activators. Huh7 Rab9 promoter-luciferase reporter, luminescence, 24 h. AID 485297, 2010. 320,000 compounds, 2.8% hits. Potency, µM (titrated, usually from 9.22 µM), inactives show at the highest dose activation, negative = inhibition, hits mostly activators; note: % of control where 0% means no effect; nearly all actives have a fitted effect of over 60% in size
#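 Huh7 cells stably carrying a Rab9 promoter-luciferase reporter, 1500 cells per well in OP-MEM I with 10% FBS, treated with compound 24 hours at 37C. Luciferase activity read by luminescence after 10 minutes with Amplite reagent.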
# Starred values were filed as active, the others as inactive; u = inconclusive; x = no result shown; [ ] = remark or other dose. Hits are enriched below; roughly 7.4% of the tested compounds scored in any of these assays. Calls come from the whole dose curve; as a rule, active = well fitted curve in the direction sought with a large enough effect; inconclusive = small, poorly fitted or top-dose-only effect, or another doubt; inactive = no such curve, though single readings can be large; an effect the other way counts as inactive or inconclusive. Potency is the fitted concentration of half-maximal effect.
SMILES,FLuc counter,NPC1 prom act,SMN2 splice up,ELG1 genotoxic,Rab9 prom act
NS(=O)(=O)c1ccc(CCn2c(=S)[nH]c3ccc(F)cc3c2=O)cc1,2.4%,-0.1%,5.5%,-4.2%,0.6%
COC(=O)c1ccc(CSc2nnc(Nc3cccc(OC)c3)s2)o1,u,-0.2%,-21.5%,-0.3%,-0.1%
COC(=O)c1ccnc(SCC(=O)c2ccccc2)c1,3.79µM*,3.16µM*,u,14.6µM*,2.82µM*
O=C(CC1S/C(=N/N=C/c2cccnc2)NC1=O)Nc1ccccc1 (stereo not drawn),u,-4.1%,-2.6%,-10.6%,-2.2%
O=C(Oc1ccc2cc(Br)ccc2c1)c1cccnc1,u,-0.7%,-4.4%,-1.6%,8.3%
CCn1cc(Br)c(C(=O)Nc2cccc(SC)c2)n1,23.9µM*,24.6%,35.5µM*,u,u
CCCN(C(=O)c1ccco1)c1nnc(-c2cccc(C)c2)s1,16.9µM*,17.3%,x,8.1%,u
O=C(Nc1ccc(CN2CCS(=O)(=O)CC2)cc1)c1ccc(C(F)(F)F)cc1,16.9µM*,-14.0%,x,8.2%,-25.6%
Cc1cc(N2CCN(C)CC2)nc2ccc(NC(=O)Nc3ccccc3Cl)cc12,1.69µM*,x,x,x,x
CCc1ccccc1S(=O)(=O)Cc1ccc(C(=O)NCCc2ccc(C)cc2)o1,-16.4%,x,-22.2%,x,x
CCOC(=O)CNC(=O)CSc1nnc(NC(=O)c2ccccc2Cl)s1,10.7µM*,23.9%,u,u,u
COc1ccc(CNC(=O)CC23CC4CC(CC(C4)C2)C3)cc1OC,15.1µM*,-1.2%,x,-0.2%,-2.3%
COc1ccc(Nc2nnc(SCC3CCCO3)s2)cc1 (stereo not drawn),19µM*,28.0%,28.4%,12.6%,u
Cc1ccc(S(=O)(=O)N(C)c2ccc(C(=O)N(C)Cc3nc4ccccc4c(=O)[nH]3)cc2)cc1,8.0%,1.1%,x,-0.3%,-0.4%
CC(C)c1cc(C(=O)N/N=C/c2cccnc2)cs1,u,-1.2%,u,16.1%,-5.5%
O=C(NC1CCCCCCC1)c1ccc(F)cc1,12µM*,1.41µM*,x,10.3µM*,1.41µM*
Cc1cc(C(=O)O)cc(S(=O)(=O)Nc2ccccc2C(=O)NC2CC2)c1C,6.7%,-1.7%,x,-0.5%,1.4%
Nc1nnc(SCc2cn3cc(Cl)ccc3n2)s1,u,u,u,u,3.98µM*
O=c1c2cc(-c3ccccc3)sc2nc2n1CCC2,3.01µM*,0.501µM*,3.16µM*,1.16µM*,0.631µM*
Cc1cc(C)c(C)c(S(=O)(=O)NC2CCN(Cc3ccccc3)CC2)c1C,-1.5%,-1.6%,6.3%,-1.1%,-1.3%
O=C(Nc1ccccc1)c1ccc(CSc2ncccn2)cc1,3.38µM*,1.12µM*,12.6µM*,u,1µM*
COc1ccc(-c2cc(=O)c3cc(O)ccc3o2)cc1,1.69µM*,1.41µM*,x,5.8µM*,1.58µM*
O=C(c1cc(-c2cccc(Cl)c2)on1)N1CCN(c2ccc(F)cc2)CC1,1.3%,-3.6%,x,21.6%,-1.0%
CCc1nc(SCC(=O)c2ccc3c(c2)OCCO3)c2ccccc2n1,u,0.2%,-37.3%,-5.9%,-1.3%
CCCOC(=O)c1ccc(NC(=O)c2ccoc2C)cc1,9.53µM*,3.16µM*,u,15.3%,1.58µM*
SMILES,FLuc counter,NPC1 prom act,SMN2 splice up,ELG1 genotoxic,Rab9 prom act
NC(=O)c1cnn(C2CCS(=O)(=O)C2)c1 (stereo not drawn),0.0%,-2.2%,6.0%,-1.3%,-1.8%
COc1ccc(CCC(=O)NCCS(=O)(=O)N2CCN(c3ccccc3OC)CC2)cc1,0.8%,-4.9%,x,-8.9%,0.0%
Cc1ccc(CNC(=O)CN2C(=O)CCc3cc(S(=O)(=O)N4CCCCC4)ccc32)cc1,-10.6%,x,x,x,x
CNC(=O)COC(=O)c1cc2c(s1)CCCC2,-16.6%,-2.3%,9.4%,9.5%,4.9%
Cc1cc2c(c(=O)n1Cc1ccccc1)C1O[C@](c3ccsc3)(Cc3cc(C#N)ccc31)O2,3.3%[11.5 µM],2.4%[1.84 µM],x,x,0.0%[1.84 µM]
Cc1nnc(SCC(=O)NNC(=O)C(C)C)[nH]c1=O,5.5%,-3.5%,7.6%,-2.1%,1.5%
